This is an account of results in PubChem BioAssay.

Values joined by “and” are separate entries in the source; they are usually repeats but may differ in a detail not shown here. Equal entries are not always repeated. Active and inactive are the calls of the source. Unless noted, how the calls were made is not given here.

Experiment [1] can be described thus: A549 cell viability effects, profiling panel, calcein-AM fluorescence, 48 h, basal (AID 1162). Further: test concentration not given here. Conditions: higher = more signal.
The nature of experiment [2]: adipocyte viability effects, profiling panel, cell-based, 3T3-L1 adipocytes, calcein-AM fluorescence, 48 h, basal (AID 1163). Further: test concentration not given here. To be noted: 3T3-L1 adipocytes viability, higher = more signal.
A short description of experiment [3]: HepG2 cell viability effects, profiling panel, calcein-AM fluorescence, 48 h, basal (AID 1164). Further: test concentration not given here. To be noted: higher = more signal.
Experiment [4] in a line: MM1S cell viability effects, profiling panel, calcein-AM fluorescence, 48 h, basal (AID 1165).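 Further: viability of MM1S multiple myeloma cells under basal unstimulated conditions; test concentration not given here.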 Conditions: higher = more signal.
Experiment [5] is described as follows: basal RPMI8226 viability, no added stimulus, profiling panel, cell-based, calcein-AM fluorescence, 48 h, PK04 Diversity Set (AID 1166).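 Further: cells grown under basal conditions without added stimulus; test concentration not given here.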 To be noted: RPMI8226 myeloma viability, higher = more signal.
Experiment [6] is described as follows: basal HepG2 mitochondrial membrane potential changes, profiling panel, cell-based, JC-1 fluorescence, 24 h, 100 nL compound (AID 1167). Further: test concentration not given here. Conditions: higher = more signal.
Experiment [7] is described as follows: basal 3T3-L1 adipocyte mitochondrial potential changes, profiling panel, cell-based, JC-1 fluorescence, 3T3-L1 adipocytes, 24 h, 100 nL compound (AID 1168). Further: test concentration not given here. To be noted: JC-1 mitochondrial fluorescence, higher = more signal, called active from +8 up or from −8 down.
Experiment [8] in a line: basal RPMI8226 mitochondrial membrane potential changes, profiling panel, cell-based, JC-1 fluorescence, 24 h, 100 nL compound (AID 1169). Further: test concentration not given here. To be noted: RPMI8226 myeloma, JC-1 mitochondrial potential fluorescence, higher = more signal.
The nature of experiment [9]: basal MM1S mitochondrial membrane potential changes, profiling panel, cell-based, JC-1 fluorescence, 24 h, 100 nL compound (AID 1170). Further: test concentration not given here. Conditions: higher = more signal.
Experiment [10] can be described thus: A549 lung cancer cell viability effects, profiling panel, resazurin fluorescence, 24 h, PK04 Diversity Set (AID 1171). Further: test concentration not given here. Conditions: higher = more signal, called active from +8 up or from −8 down. (In general: Resazurin is reduced to fluorescent resorufin, in cell work by metabolically active cells.)
The nature of experiment [11]: HepG2 liver cancer cell viability effects, profiling panel, resazurin fluorescence, 24 h, PK04 Diversity Set (AID 1172). Further: test concentration not given here. To be noted: higher = more signal.
Experiment [12] is described as follows: basal S. cerevisiae growth modulation, no modifier, primary screen, OD600, strain BY4716, 24 h, basal condition (AID 1173). Conditions: OD600, 24 h, higher = more signal, called active from +8 up or from −8 down.
Experiment [13] can be described thus: MM1S myeloma cell viability, profiling panel, resazurin fluorescence, basal, 24 h, PK04 Diversity Set (AID 1174).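 Further: MM1S multiple myeloma cell line; test concentration not given here.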 To be noted: higher = more signal, called active from +8 up or from −8 down.
Experiment [14] has as its target Dihydroorotate dehydrogenase (quinone), mitochondrial (Plasmodium falciparum (isolate 3D7)) (UniProt Q08210). The experiment can be described thus: PfDHODH enzyme inhibitors, primary screen, biochemical, C-terminal His tag, absorbance 600 nm (AID 1175).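 Further: recombinant parasite enzyme with a five histidine tag at its C terminus; test concentration not given here.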 Conditions: DCIP absorbance 600 nm, higher = more signal, called active from +8 up or from −8 down.
Experiment [15] is described as follows: P. aeruginosa biofilm formation inhibitors, primary screen, strain PAO1, LB-PBS medium, absorbance 600 nm (AID 1176). Further: test concentration not given here. To be noted: P. aeruginosa PAO1 growth/biofilm, A600, 12 h; higher = more signal.
A short description of experiment [16]: S. cerevisiae RM11-1a growth modifiers, primary screen, strain RM11-1a, OD600, basal, 24 h (AID 1177).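 Further: cultures grown under basal conditions with no added stressor; test concentration not given here.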 Conditions: OD600, 24 h, higher = more signal, called active from +8 up or from −8 down.
Experiment [17] is described as follows: E. coli acrAB mutant growth effects, primary screen, E. coli filamentation inducers, strain DRC39, OD650, 24 h (AID 1178).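 Further: growth measured as culture turbidity by optical density at 650 nm; test concentration not given here.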 To be noted: higher = more signal, called active from +8 up or from −8 down.
Experiment [18] can be described thus: E. coli acrAB mutant growth effects, primary screen, E. coli filamentation inducers, strain DRC39, OD650, 48 h (AID 1179).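 Further: screen aims at cell division blockers that make cells filament.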 To be noted: E. coli DRC39 delta-acrAB growth, higher = more signal, called active from +8 up or from −8 down.
A short description of experiment [19]: RPMI8226 myeloma cell viability, profiling panel, resazurin fluorescence, basal, 24 h, PK04 Diversity Set (AID 1180).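 Further: RPMI8826 multiple myeloma cell line at 5000 cells per well; test concentration not given here.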 To be noted: higher = more signal.
Experiment [20] addresses E3 ubiquitin-protein ligase XIAP (Homo sapiens) (UniProt P98170). The experiment can be described thus: XIAP binders, primary screen, biophysical, small-molecule microarray, fluorescence 635 nm (AID 1181).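 Further: score merges 667 nm emission and signal to noise over triplicate slides.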 Conditions: small-molecule microarray binding, higher = more signal.

Dihydroorotate dehydrogenase (quinone), mitochondrial (Plasmodium falciparum (isolate 3D7)), sequence (Q08210 whole entry, looked up): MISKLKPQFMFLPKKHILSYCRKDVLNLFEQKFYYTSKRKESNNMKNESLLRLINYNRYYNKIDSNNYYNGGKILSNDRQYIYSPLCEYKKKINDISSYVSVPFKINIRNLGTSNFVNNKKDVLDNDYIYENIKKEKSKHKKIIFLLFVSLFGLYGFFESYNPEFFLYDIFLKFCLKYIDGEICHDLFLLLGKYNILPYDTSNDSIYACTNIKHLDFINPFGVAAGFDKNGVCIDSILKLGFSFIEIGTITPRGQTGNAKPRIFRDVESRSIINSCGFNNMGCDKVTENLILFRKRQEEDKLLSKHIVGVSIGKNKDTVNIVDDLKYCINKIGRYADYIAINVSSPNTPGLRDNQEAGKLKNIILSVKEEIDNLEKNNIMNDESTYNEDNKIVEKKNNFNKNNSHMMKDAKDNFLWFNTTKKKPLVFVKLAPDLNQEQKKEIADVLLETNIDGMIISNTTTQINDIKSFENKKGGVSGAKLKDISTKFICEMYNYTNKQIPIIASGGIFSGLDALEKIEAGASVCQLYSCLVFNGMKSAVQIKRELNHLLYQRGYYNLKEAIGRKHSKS
E3 ubiquitin-protein ligase XIAP (Homo sapiens), sequence (P98170 whole entry, looked up): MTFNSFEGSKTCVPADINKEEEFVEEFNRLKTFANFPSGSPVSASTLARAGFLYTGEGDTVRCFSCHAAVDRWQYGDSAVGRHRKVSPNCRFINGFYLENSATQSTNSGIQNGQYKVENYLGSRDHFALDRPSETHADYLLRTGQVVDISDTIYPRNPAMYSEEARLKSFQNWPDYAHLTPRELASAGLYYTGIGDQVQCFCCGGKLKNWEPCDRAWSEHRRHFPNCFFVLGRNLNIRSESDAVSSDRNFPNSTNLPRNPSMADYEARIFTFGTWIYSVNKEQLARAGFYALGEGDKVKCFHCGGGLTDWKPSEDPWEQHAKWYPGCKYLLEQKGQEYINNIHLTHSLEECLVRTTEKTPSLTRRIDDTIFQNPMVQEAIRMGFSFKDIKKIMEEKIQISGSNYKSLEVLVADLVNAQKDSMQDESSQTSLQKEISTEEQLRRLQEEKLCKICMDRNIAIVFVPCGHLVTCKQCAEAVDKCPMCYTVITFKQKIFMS

As to `CC(C)=NOC[C@@H](O)COCc1ccco1`, the z-score in experiment [1] was 0.991; in [2], -0.611; in [3] it was 0.828; in experiment [4], 0.191; in experiment [5] it was 0.313; in experiment [6], -0.0938. The z-score in [7] was 0.121 (inactive); in experiment [8], 0.602; in experiment [9], -0.391; in experiment [10] it was -0.736 (inactive); in [11], -0.907; in experiment [12] it was 0.14 (inactive). The z-score in experiment [13] is -1.09 (inactive); in [15] it was -0.324 (inactive); in [16], 0.534 (inactive); in experiment [17], 0.745 (inactive); in experiment [18] it was 0.41 (inactive); in experiment [19] it was -1.11. Moreover, the figures for the composite z-score in experiment [14] and in experiment [20] were 0.102 (inactive) and 0.0576, respectively.

Turning to `COc1ccc(COC(=O)NN=C2C[C@@H](O)[C@@H](O)[C@@H]3[C@@H]4C(=O)N(C(C)(C)C)C(=O)[C@@H]4CC[C@H]23)cc1`, the z-score was 0.894 in experiment [1]; 0.377 in [2]; 0.89 in experiment [3]; -0.156 in [4]; 0.0186 in experiment [5]; -0.206 in experiment [6]. For the same molecule, the z-score was 1.14 (inactive) in experiment [7]; 0.704 in [8]; -0.527 in experiment [9]; -0.581 (inactive) in experiment [10]; -0.947 in experiment [11]; -1.8 (inactive) in experiment [12]. The z-score in [13] was -0.18 (inactive); in [15], 0.541 (inactive); in experiment [16] it was -1.94 (inactive); in [17] it was -0.21 (inactive); in experiment [18], 0.0442 (inactive); in experiment [19] it was -0.571. The composite z-score in [14] was -1.31 (inactive); in experiment [20], -0.0845.

Turning to `C=CCN(Cc1ccccc1)C(=O)C1N(CCOCCO)C(=O)C2C(C(=O)O)C3C=CC21O3` (stereo not given), the z-score is 0.457 and -0.65 in experiment [1]; 1 and 0.0853 in [2]; -0.475 and -1.46 in experiment [3]; 0.443 and 1.02 in [4]; 0.953 and -1.25 in experiment [5]; 0.341 and -0.0276 in experiment [6]. Also, the z-score in experiment [7] is 0.978 (inactive) and -0.925 (inactive); in experiment [8], 0.747 and 0.0424; in experiment [9] it was 1.26 and -0.0145; in experiment [10] it was -0.474 (inactive) and 0.0887 (inactive); in experiment [11], 0.649 and -0.0686; in experiment [12] it was -1.56 (inactive) and 0.494 (inactive). In addition, the z-score in experiment [13] was 1.22 (inactive) and -0.234 (inactive); in experiment [15], -0.18 (inactive); in experiment [16], -1.46 (inactive) and 0.356 (inactive); in [17], 1.55 (inactive) and 0.0673 (inactive); in experiment [18], 1.05 (inactive) and -0.12 (inactive); in experiment [19], 0.795 and -0.418. Besides, the composite z-score in [14] is -3.5 (inactive) and -0.648 (inactive); in experiment [20], -0.02 and -0.291.

For the molecule `CC(C)[Si]1(C(C)C)OCc2cc(C3CC3)nc(CCc3ccccc3)c21`, the z-score was -0.351 and -0.69 in experiment [1]; 0.193 and -0.871 in [2]; 0.498 and 0.203 in [3]; -2.57 and -2.81 in experiment [4]; -0.48 and -3.77 in experiment [5]; -1.5 and -2.69 in experiment [6]. Further, the z-score is -0.186 (inactive) and -0.575 (inactive) in experiment [7]; -0.14 and -0.902 in [8]; 0.245 and -0.582 in experiment [9]; 1.12 (inactive) and 1.39 (inactive) in [10]; 0.983 and 1.3 in [11]; 1.04 (inactive) and 0.427 (inactive) in experiment [12]. Besides, the z-score in [13] was 0.905 (inactive) and 0.656 (inactive); in experiment [15], 0.338 (inactive) and 0.35 (inactive); in experiment [16], 0.534 (inactive) and 0.156 (inactive); in [17] it was 0.428 (inactive) and -0.615 (inactive); in experiment [18], 0.26 (inactive) and -0.173 (inactive); in experiment [19], 0.635 and 0.355. The composite z-score was -0.092 (inactive) and -0.377 (inactive) in [14]; 0.321 and -0.305 in [20].

For `C=CCN(CCCC)C(=O)C1N(CCCCCCO)C(=O)C2C(C(=O)O)C3C=CC21O3` (stereo not given), the z-score in experiment [1] was -0.835 and -0.441; in experiment [2] it was 0.221 and -0.0736; in [3] it was -1 and -0.393; in [4], 0.62 and 1.32; in [5], 0.646 and -0.44; in experiment [6], -0.253 and -0.939. The z-score is 0.051 (inactive) and -0.617 (inactive) in [7]; 0.221 and 0.855 in experiment [8]; -0.00969 and -0.273 in [9]; -0.59 (inactive) and -0.439 (inactive) in [10]; 0.063 and -0.938 in experiment [11]; 0.569 (inactive) and 0.411 (inactive) in experiment [12]. Also, the z-score was -0.76 (inactive) and -0.768 (inactive) in [13]; 0.109 (inactive) and -0.388 (inactive) in experiment [15]; -0.751 (inactive) and -0.681 (inactive) in [16]; 0.03 (inactive) and -0.0327 (inactive) in experiment [17]; -0.146 (inactive) and -0.105 (inactive) in experiment [18]; -0.704 and -0.992 in [19]. The composite z-score in experiment [14] is -0.669 (inactive) and -0.0254 (inactive); in experiment [20], -0.124 and 0.18.

Take `COC(=O)C1=C(C)N(Cc2ccccc2)C2=C3C(=O)CCC[C@@H]3[C@@](O)(C(=O)OC)C(=O)N2[C@@H]1c1ccccc1`: the z-score was 0.941 and 0.383 in [1]; 0.662 and -0.219 in [2]; 0.408 and -0.0984 in experiment [3]; -2.99 in experiment [4]; 0.28 and -2.5 in experiment [5]; 1.07 and -0.0794 in experiment [6]. Moreover, the z-score in [7] was -0.512 (inactive) and 0.739 (inactive); in experiment [8], 0.0423 and -0.467; in experiment [9], 1.36 and -0.505; in experiment [10], 0.477 (inactive) and 0.238 (inactive); in [11] it was 0.444 and 0.105; in experiment [12] it was -2.18 (inactive) and -2.94 (inactive). In addition, the z-score in experiment [13] is 0.478 (inactive) and 0.111 (inactive); in experiment [15] it was -0.847 (inactive); in experiment [16], -0.387 (inactive) and -0.728 (inactive); in experiment [17], 0.875 (inactive) and 0.548 (inactive); in [18], 0.37 (inactive) and 0.0908 (inactive); in experiment [19], 0.74 and 0.619. The composite z-score is -0.13 (inactive) and -0.103 (inactive) in [14]; -0.0601 and -0.0118 in experiment [20].

Take `C=CC[C@@H](O)c1ccc(O)c(F)c1`: the z-score is -0.562 and 0.575 in [1]; 0.207 and 0.747 in experiment [2]; -0.804 and -0.172 in [3]; -1.11 and 1.1 in experiment [4]; -0.508 and -1.15 in experiment [5]; -1.48 and -0.00596 in experiment [6]. Moreover, the z-score in [7] is -1.3 (inactive) and 1.47 (inactive); in experiment [8], 0.345 and 0.642; in experiment [9] it was -0.347 and 1.29; in experiment [10], -0.694 (inactive) and 0.0466 (inactive); in experiment [11], -0.0101 and 0.942; in experiment [12], -0.898 (inactive) and -2.97 (inactive). In addition, the z-score in experiment [13] was -0.87 (inactive) and 1.56 (inactive); in [15], 0.671 (inactive); in [16], 0.912 (inactive) and -1.83 (inactive); in experiment [17], -0.046 (inactive) and 1.79 (inactive); in experiment [18] it was -0.248 (inactive) and 1.06 (inactive); in experiment [19], -0.511 and 0.864. Besides, the composite z-score in [14] was 0.672 (inactive) and -0.585 (inactive); in experiment [20], -0.0884 and -0.042.
